Experimental data published in PubChem BioAssay (NCI).
Compounds without any hit were thinned out: in the full panel of roughly 83,000, 20% have a hit.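 In brief: 96-well plates, 48 h treatment, single concentration, percent growth endpoint.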 A number with no mark means an inactive call. Activity calls are given as the source filed them. Rule for the calls: active = growth percent below 10; inactive = the rest.

How the values were obtained:
Assay in all cases: NCI-60 one-dose screen, 48 h (100 = growth as untreated, 0 = no growth, -100 = all killed)
Conditions in all cases: 10 µM unless noted
[1] = system: DU-145 prostate
[2] = system: K-562 leukemia
[3] = system: MALME-3M melanoma
[4] = system: MDA-MB-231 breast
[5] = system: RXF 393 renal
[6] = system: SF-268 CNS
[7] = system: SF-295 CNS
[8] = system: SF-539 CNS
[9] = system: UACC-257 melanoma
[10] = system: M14 melanoma

Compound | growth [1] | growth [2] | growth [3] | growth [4] | growth [5] | growth [6] | growth [7] | growth [8] | growth [9] | growth [10]
C/C(=C\CCc1ccsc1)CC/C=C(\C)CCCN1CCSCC1 | 96.6% | 61.9% | 98.4% | 85.9% | 98.1% | 103% | 82% | 89.9% | 94.6% | 96.2%
CC[N+](CCCCCCCCCC[N+](CC)(c1ccccn1)c1ccccn1)(c1ccccn1)c1ccccn1 | 13.6% | -2.68% (active) | -10.7% (active) | 15.9% | 46.1% | 17.1% | -71.2% (active) | 11% | -19.2% (active) | 10.3%
O=C(Nc1ccccc1)P(=O)(O)c1ccccc1 | 108% | 95.7% | 123% | 100% | 105% | 98.5% | 122% | 90.2% | 96.5% | 103%
CC(=O)Nc1c(Cl)cc2c(c1Cl)Cc1cc([N+](=O)[O-])ccc1-2 | 93.3% | 80.4% | 68.2% | 97.5% | 104% | 101% | 81.8% | 89.1% | 77.9% | 88.1%
O=CN1N=C(c2ccc(Cl)cc2)CC1c1cccc(Nc2ccnc3cc(Cl)ccc23)c1 (stereo not given) | 14% | 3.74% (active) | 8.98% (active) | 30.6% | -0.443% (active) | 36.7% | -10.4% (active) | -25.9% (active) | 12.1% | 16.2%
C/C(=C\CCc1ccoc1)CC/C=C(\C)CCCN1CCSCC1 | 92.9% | 56.6% | 104% | 80% | 78.8% | 96.4% | 46.9% | 92.1% | 61.1% | 81.6%
CCN1CC2=C(Nc3nc(SC)[nH]c(=O)c3C2c2cc(OC)c(OC)c(OC)c2)/C(=C/c2cc(OC)c(OC)c(OC)c2)C1 (stereo not given) | 112% | 90.9% | 112% | 104% | 106% | 110% | 100% | 104% | 97% | 114%
CC1CN(C2CCCCC2)C(=O)NC1=O (stereo not given) | 113% | 103% | 108% | 104% | 110% | 105% | 108% | 106% | 109% | 99.3%
COc1cnc2c(c1)C(=O)c1c-2n(CCCNC2=NCCS2)c(=O)c2cc(F)ccc12 | 14.9% | -34.4% (active) | 27.8% | 51% | 35.1% | 23.2% | -5.74% (active) | -13.2% (active) | 21.8% | 5.96% (active)
Cc1cc(C)c(C(=O)c2cccs2)c(C)c1 | 111% | 98.4% | 110% | 107% | 110% | 104% | 122% | 106% | 99.3% | 103%
COc1ccc(-c2cnc(SCC(=O)Nc3ccc(-c4nc5ccccc5s4)cc3)n2-c2ccc(OC)cc2)cc1 | 120% | 108% | 129% | 111% | 121% | 100% | 113% | 102% | 116% | 112%
COc1cnc2c(c1)C(=O)c1c-2n(CCCN2CCCC2)c(=O)c2cc(F)ccc12 | -1.81% (active) | -45.1% (active) | -71.9% (active) | 23% | -81% (active) | 12.1% | -20.4% (active) | -39.3% (active) | -12.2% (active) | 2.05% (active)
NC(=NCCCCCCN=C(N)/N=C(\N)Nc1ccc(Cl)cc1)/N=C(\N)Nc1ccc(Cl)cc1 | 33.2% | 8.11% (active) | 26.7% | 0.0954% (active) | 1.06% (active) | 20.8% | -9.13% (active) | 0.167% (active) | 33.7% | 22.6%
COC(=O)[C@H](Cc1cn(C)cn1)NC(=O)[C@H](C)NC(=O)Nc1cc(C(F)(F)F)cc(C(F)(F)F)c1 | -80.3% [100 µM] (active) | -26.6% [100 µM] (active) | -81.3% [100 µM] (active) | -76.4% [100 µM] (active) | -83.1% [100 µM] (active) | -77% [100 µM] (active) | -82.2% [100 µM] (active) | -95.1% [100 µM] (active) | -92.9% [100 µM] (active) | -85.2% [100 µM] (active)
Cc1n(Cc2ccc3ccccc3c2)c2ccccc2[n+]1Cc1ccc2ccccc2c1 | 0.672% (active) | -63.1% (active) | -39.7% (active) | -83.6% (active) | -88% (active) | -67.6% (active) | -37.6% (active) | -56.4% (active) | -53.9% (active) | -69% (active)
COc1cc(/C=C\C(C)=N\Nc2ccccc2)ccc1O | 102% | 56.1% | 127% | 76.8% | 108% | 76.4% | 85.5% | 88.1% | 79.2% | 97.5%
COC(=O)Nc1ccc2ccc3c(NC(=O)OC)ccc4ccc1c2c43 (tested in a mixture with another compound) | 86.9% | 25% | 68.8% | 54.1% | 77.6% | 67.7% | 48.2% | 50.7% | 71.7% | 25.4%
Cc1cnc2nc(-c3ccc(N(C)C)cc3)cn2c1 | 109% | 97.1% | 97.8% | 107% | 79.7% | 122% | 106% | 100% | 102% | 100%
CCOc1nc(-c2ccco2)n2nc(-c3ccco3)cc2n1 | 118% | 114% | 122% | 98% | 98.4% | 106% | 98.3% | 89.6% | 116% | 132%
C=CCN(/C=C/CN(CC=C)CC=C)CC=C | 110% | 100% | 102% | 90.4% | 111% | 105% | 84.3% | 99.7% | 108% | 103%
O=C1C(=O)c2c(nc3ccc(Cl)cn23)-c2ccccc21 | -100% (active) | -100% (active) | -81.8% (active) | -59% (active) | -100% (active) | -95.3% (active) | -80.3% (active) | -100% (active) | -93.3% (active) | -98.7% (active)
c1ccc2nc(Cn3c[n+](Cc4ccc5ccccc5n4)c4ccccc43)ccc2c1 | 60.8% | 17.8% | 20.3% | 26.4% | 44.1% | 54.9% | 55.5% | 41.5% | -9.49% (active) | 21.7%
CSc1nc(N)c2c(n1)N(C)C=NS2(=O)=O | 122% | 116% | 110% | 108% | 116% | 107% | 105% | 107% | 114% | 106%
N#Cc1c(NC(=O)c2ccco2)[n+]([O-])c2ccccc2[n+]1[O-] | 95.5% | 84.9% | 112% | 96.1% | 95.5% | 110% | 107% | 84.4% | 102% | 104%
N#Cc1c(-c2ccccc2)cc(-c2ccccc2)n(CC(=O)O)c1=O | 87.5% | 21.1% | 56.2% | 60.3% | 62.3% | 67.2% | 36.8% | 66.5% | 64.4% | 26.3%
COc1ccc(-c2cc(-c3cccnc3)nc3sc(C(=O)Nc4ccccc4)c(N)c23)cc1OC | 54.6% | 34.2% | 109% | 69.7% | 76% | 69% | 77.2% | 73.3% | 107% | 66.3%
NC(=O)NC1(C(=O)O)CCCC1 | 118% | 99.9% | 114% | 109% | 125% | 106% | 116% | 102% | 101% | 113%
